Results with a measured potency or affinity are listed apart.

Test [1] has as its system Staphylococcus aureus. The settings on record: Concentration 32 ug.mL-1;; ASSAY_TEST Inhibition of Bacterial Growth; detection method Absorption (OD600); MEDIA CAMHB; plate type 384well; NBS; CORNING #3640; time 18 hr.
Test [2] relates to Escherichia coli. The following applies: Concentration 32 ug.mL-1;; ASSAY_TEST Inhibition of Bacterial Growth; detection method Absorption (OD600); MEDIA CAMHB; plate type 384well; NBS; CORNING #3640; time 18 hr.

Turning to `O=C(Cn1nc2c3sc(N4CCCC4)nc3ncn2c1=O)Nc1cccc(Br)c1`, the Inhibition (commonly the change of the read-out against control, counted positive when it falls) in test [1] came to 14.01%; in test [2] it was 2.84%.

As to `CC(=O)c1ccc(N2CCN(C(=O)CCc3nnc4c5cc(-c6ccccc6)nn5ccn34)CC2)cc1`, the results for the Inhibition in test [1] and in test [2] were 11.68% and 2.66%, respectively.

For `COc1ccc(-c2cc3c4nn(CC(=O)Nc5ccc(C)cc5)c(=O)n4ccn3n2)cc1`, the results for the Inhibition in test [1] and in test [2] were -0.62% and 1.25%, respectively.

With `Cc1nnc2ccc(S(=O)(=O)N(Cc3ccccc3)c3ccc(F)cc3)cn12`, the Inhibition is recorded as -4.97% in test [1] and -1.95% in test [2].

Consider `COc1ccc(-c2cc3c4nn(CC(=O)Nc5ccc(C)c(C)c5)c(=O)n4ccn3n2)cc1`, for which the values for the Inhibition in test [1] and in test [2] were 9.35% and 6.79%, respectively.

Regarding `CC(C)NC(=O)CSc1nnc2c(=O)n(Cc3ccc(F)cc3)ccn12`, the Inhibition in test [1] is given as -0.55%; in test [2], -7.51%.

Regarding `CSc1cccc(NC(=O)Cn2c(=O)c3nnc(C)n3c3ccccc32)c1`, the Inhibition in test [1] is on record as -2.91%; in test [2], 2.47%.

On to `COC(=O)c1ccc(NC(=O)Cn2nc3ccc(S(=O)(=O)c4ccccc4)nn3c2=O)cc1`, for which the Inhibition in test [1] was -1.97%; in test [2] it was -13.66%.

Take `COc1ccc(C)cc1NC(=O)Cn1nc2ccc(SCc3ccc(Cl)cc3)nn2c1=O`: the results for the Inhibition in test [1] and in test [2] were 8.35% and -14.85%, respectively.

Turning to `CC(C)c1nnc2c(SCC(=O)Nc3ccc(C#N)cc3)nc3ccccc3n12`, the Inhibition in test [1] is given as 2.21%; in test [2], 1.03%.

Turning to `COc1ccc2[nH]cc(C(=O)CSc3nnc4c(=O)n(-c5ccc(F)cc5)ccn34)c2c1`, the Inhibition in test [1] is recorded as 14.61%; in test [2], -2.83%.

As for `CC(=O)c1cccc(NC(=O)CSc2nc3ccccc3n3c(C)nnc23)c1`, the Inhibition in test [1] is listed as -0.38%; in test [2], -4.41%.

`Cc1ccc(-c2cc3c4nn(CC(=O)Nc5cc(F)ccc5C)c(=O)n4ccn3n2)cc1C`: the Inhibition is recorded as 8.9% in test [1] and -4.51% in test [2].

In the case of `COc1cccc(NC(=O)Cn2nc3c4c5c(sc4ncn3c2=O)CCCC5)c1`, the Inhibition in test [1] is 2.27%; in test [2], -1.99%.

With `COc1ccc(NC(=O)Cn2nc3c(Sc4cccc(F)c4)nccn3c2=O)cc1Cl`, the Inhibition in test [1] is recorded as 6.9%; in test [2] it was -7.48%.

For `Cc1ccc(Oc2nccn3c(=O)n(CC(=O)Nc4ccc(Br)cc4F)nc23)cc1`, the figures for the Inhibition in test [1] and in test [2] were 5.87% and -0.38%, respectively.

On to `COc1cc(OC)c(NC(=O)Cn2nc3ccc(SC4CCCCC4)nn3c2=O)cc1Cl`, for which the Inhibition in test [1] was determined as 7.67%; in test [2], 5.95%.

Consider `CCc1ccc(N(Cc2ccc(F)cc2)S(=O)(=O)c2cccn3c(C)nnc23)cc1`, for which the Inhibition is given as 6.87% in test [1] and -8.04% in test [2].

As to `COc1ccc(Cl)cc1NC(=O)CSc1nnc2c(=O)n(-c3ccc(C)c(C)c3)ccn12`, the Inhibition in test [1] is listed as 15.8%; in test [2] it was -1.54%.

On to `CCc1ccc(NC(=O)Cn2nc3ccc(SC(C)(C)C)nn3c2=O)cc1`, for which the Inhibition in test [1] is on record as 4.76%; in test [2], -1.87%.

`Cc1ccc(Sc2nccn3c(=O)n(CC(=O)Nc4cc(Cl)ccc4C)nc23)c(C)c1`: the Inhibition is -0.43% in test [1] and -11.77% in test [2].

Consider `COc1cccc(-n2ccn3c(SCC(=O)c4cc(C)ccc4C)nnc3c2=O)c1`, for which the Inhibition is listed as 11.66% in test [1] and -1.7% in test [2].

`C=Cc1ccc(CN(c2ccc(F)c(F)c2)S(=O)(=O)c2cccn3cnnc23)cc1`: the values for the Inhibition in test [1] and in test [2] were -2.72% and -13.7%, respectively.

For the compound `Cc1ccc(-c2ccc3nn(Cc4ccc5c(c4)OCO5)c(=O)n3n2)cc1C`, the Inhibition in test [1] is -7.66%; in test [2], -8.33%.

As to `COc1ccc(NC(=O)CSc2nc3ccccc3n3cnnc23)cc1OC`, the Inhibition in test [1] amounted to 12.3%; in test [2] it was 2.46%.

On to `Cc1ccc(Oc2nccn3c(=O)n(CC(=O)Nc4ccc(Cl)cc4F)nc23)cc1`, for which the Inhibition in test [1] is listed as 5.22%; in test [2], -5.2%.

In the case of `COc1ccc(NC(=O)Cn2nc3cc(C)nc(Nc4cc(C)cc(C)c4)n3c2=O)cc1`, the Inhibition in test [1] is recorded as 9.51%; in test [2], -1.23%.

As to `Cc1ccc(-c2cc3c4nnc(CCC(=O)NCc5ccc(C(F)(F)F)cc5)n4ccn3n2)cc1C`, the Inhibition in test [1] is given as 3.78%; in test [2], -2.88%.

For the compound `COc1ccccc1Cn1c(=O)c2sccc2n2c(=O)n(Cc3ccc(Br)cc3)nc12`, the Inhibition is recorded as 5.17% in test [1] and 2.24% in test [2].

Take `Cc1cc2nn(CC(=O)N3CCCC3)c(=O)n2c(Nc2ccc(C)c(F)c2)n1`: the values for the Inhibition in test [1] and in test [2] were 5.2% and -7.93%, respectively.

As for `O=c1n(Cc2ccc3c(c2)OCO3)nc2c(S(=O)(=O)N3CCCC3)cccn12`, the Inhibition in test [1] is on record as 0.67%; in test [2], -7.1%.

Take `C=Cc1ccc(CN(c2ccc3c(c2)OCO3)S(=O)(=O)c2ccc3nncn3c2)cc1`: the values for the Inhibition in test [1] and in test [2] were 3.79% and -6.77%, respectively.

With `Cc1ccc(Oc2nccn3c(=O)n(CC(=O)Nc4ccccc4C(F)(F)F)nc23)cc1`, the Inhibition in test [1] came out at 6.18%; in test [2], 0.58%.

Consider `COc1ccc(NC(=O)c2ccc3nn(CC(=O)Nc4ccc(C(C)C)cc4)c(=O)n3c2)cc1`, for which the Inhibition in test [1] was 9.69%; in test [2] it was -3.43%.

Turning to `Cc1ccc(-c2cc3c4nnc(SCC(=O)Nc5ccccc5Br)n4ccn3n2)cc1`, the Inhibition was 1.85% in test [1] and -3.11% in test [2].

With `COc1ccccc1-n1ccn2c(SCc3cccc(F)c3)nnc2c1=O`, the Inhibition in test [1] was 11.17%; in test [2] it was -7.27%.

For `O=C(Cn1nc2nc(Nc3ccc(F)cc3)ccn2c1=O)N1CCOCC1`, the Inhibition is recorded as 9.39% in test [1] and -3.26% in test [2].

Take `CCc1ccccc1NC(=O)Cn1nc2c(SCc3ccc(Cl)cc3)nccn2c1=O`: the Inhibition in test [1] is recorded as 9.03%; in test [2], -5.25%.

For `O=C(Cn1nc2c(SCc3ccccc3)nccn2c1=O)NC1CCCCC1`, the Inhibition in test [1] was 7.46%; in test [2] it was -4.24%.

Take `CC(=O)c1ccc(NC(=O)Cn2nc3ccc(-c4ccccc4)nn3c2=O)cc1`: the Inhibition in test [1] was 7.56%; in test [2], -5.17%.

With `CCOC(=O)c1cccc(NC(=O)CSc2nc3ccccc3n3c(C(C)C)nnc23)c1`, the results for the Inhibition in test [1] and in test [2] were 7.87% and -1.12%, respectively.

With `COC(=O)c1cccc(NC(=O)Cn2nc3c(SCc4ccc(Cl)cc4)nccn3c2=O)c1`, the Inhibition in test [1] is 6.19%; in test [2], -8.47%.

Take `COc1ccccc1-n1ccn2c(SCc3ccc(C)cc3)nnc2c1=O`: the Inhibition in test [1] is given as 4.53%; in test [2], -10.18%.

Turning to `Cc1ccc(N(Cc2ccccc2F)S(=O)(=O)c2ccc3nncn3c2)cc1`, the results for the Inhibition in test [1] and in test [2] were -11.4% and -11.46%, respectively.

On to `CC(C)CCNC(=O)Cn1nc2n(Cc3cccs3)c(=O)c3sccc3n2c1=O`, for which the Inhibition in test [1] is reported as 3.31%; in test [2], -5.47%.

Turning to `CC(C)(C)OC(=O)N1CCC(NC(=O)CCc2nnc3ccc(-c4ccccc4)nn23)CC1`, the Inhibition was 1.31% in test [1] and -5.19% in test [2].

For `Cc1ccc(NC(=O)Cn2nc3c(SC4CCCCC4)nccn3c2=O)cc1`, the Inhibition in test [1] is given as 10.51%; in test [2], -0.3%.

Turning to `COc1ccccc1-n1ccn2c(SCc3ccccc3F)nnc2c1=O`, the results for the Inhibition in test [1] and in test [2] were 11.33% and -2.76%, respectively.

Source of the values: ChEMBL document CHEMBL4513146, “CO-ADD screening of Karazin Kharkiv National University (Ukraine) compounds”.
